# HSF1 inhib: HSF1 inhibition; NIH3T3-HGL HSE-luciferase, MG132-induced, luminescence 8 h; hits give low values; activity change, negative = inhibition, % at 7.5 µM (by protocol); 300,000 compounds, 0.77% hits; AID 2098;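 active = more than half of replicate wells show activity change below -50%, luminescence cut by over half; inconclusive = some wells, but at most half, below -50%; inactive = no replicate well below -50%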;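 also: luciferase reports HSF-1 transcriptional activity via heat shock element; 0% = median of DMSO wells and -100% = zero luminescence signal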
# Wnt act: activates Wnt/beta-catenin signaling in a reporter cell assay; activator, plate reader; activation, % at 9.35 µM; 300,000 compounds, 1.2% hits; AID 743398; in the data active = activation above about 30%, passing the limit was not always enough; inconclusive = no clear call, values can overlap the other calls;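 also: 0% = neutral control wells and 100% = positive control wells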
# MITF act: MITF TRPM1 promoter activation in melanoma cells; SK-MEL-5 TRPM1-promoter luciferase, 24 h; % of positive control, neutral wells = 0; activation, % at 12.5 µM; 300,000 compounds, 0.75% hits;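 active = mean activation of at least 80% with every replicate also reaching 80%; inconclusive = mean reaches 80% but some replicate falls short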;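 also: 0% = neutral control wells and 100% = parthenolide positive control wells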
# esBAF inh: SWI/SNF esBAF complex inhibition. mouse ES cells, Bmi1-luciferase knock-in reporter, 24 h; 100% = twice the neutral-well signal. reporter increase, % at 12.5 µM. 350,000 compounds, 2% hits; in the data active = activation above about 40%; inconclusive = no clear call, values can overlap the other calls;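 also: 0% = median of the plate's neutral control wells and 100% = double that signal; a rise in the Bmi1 reporter signal indicates esBAF inhibition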
# HSF1 activator: increases HSF-1 driven luciferase reporter signal; activation, % at 9 µM; NIH3T3-HGL HSF-1 luciferase reporter, MG132, 8 h; 100% = twice DMSO control signal; 300,000 compounds, 1.7% hits;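 active = mean replicate activation of at least 50% with a set share of replicates each reaching 50%; inconclusive = only one of those two conditions met; inactive = mean below 50% and too few replicates reaching it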;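 also: 0% = median of the neutral control wells and 100% = twice that signal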
# An asterisk follows results filed as active; ? = inconclusive; / = not tested or not shown. Most compounds without a hit are left out; they make up all but 3.9% or so of the library.
SMILES,HSF1 inhib,Wnt act,MITF act,esBAF inh,HSF1 activator
CCNC(=O)[C@@H]1[C@@H](CO)[C@@H]2Cn3c(ccc(-c4ccc(OC)cc4)c3=O)[C@H]1N2CC,/,/,/,-3.9,/
O=C1c2cccc3cc([N+](=O)[O-])cc(c23)C(=O)N1CCN1CCCC1,31.8,1.3,-81.6,-87.3,61.2*
C=CCN1C(=O)S/C(=C\c2ccc(N3CCOCC3)cc2C)C1=O,18.5,39.3*,/,73.3*,13.1
C[C@H](CO)N1C[C@H](C)[C@H](CN(C)Cc2cccnc2)Oc2cc(C#CC3CCCCC3)ccc2S1(=O)=O,/,/,/,-10.9,/
O=C(N/N=C/c1ccc2cccc(OCc3ccccc3)c2n1)c1ccc(Br)cc1,0.6,2.2,0.5,/,9.0
COc1ccc(C(=O)Nc2cccc(-c3ccc(N4CCOCC4)nn3)c2)cc1OC,9.4,26.3,96.0*,19.4,5.6
Cc1nc(NC(=O)c2csc3ccccc23)sc1C,31.2,42.2*,30.5,-3.0,61.4*
NC(=O)COC(=O)c1cc(=O)[nH]c2ccccc12,-62.5*,-1.3,-6.5,-3.5,-71.1
CCCCc1ccc(Nc2ncnc3nc[nH]c23)cc1,6.7,25.1,104.9*,8.9,6.0
CC(=O)c1cccc(NC(=O)NC2CCCCC2)c1,1.1,0.7,27.2,22.0,-4.4
C[C@@H]1CN([C@@H](C)CO)C(=O)c2cc(NS(=O)(=O)c3cccs3)ccc2O[C@@H](C)CCCCO[C@H]1CN(C)C(=O)c1ccccc1,/,/,/,2.8,/
O=C(O)c1cccc(CN2C(=O)SC(Nc3ccccc3)C2=O)c1 (stereo unspecified),-1.4,2.8,-4.1,5.1,-12.3
CC(NC(=O)c1ccccc1Br)c1ccc2c(c1)CCCC2 (stereo unspecified),20.8,/,-1.3,-6.5,59.4*
CC(=O)N(C)C[C@@H]1Oc2ncc(-c3ccc(C(=O)N(C)C)cc3)cc2C(=O)N([C@H](C)CO)C[C@H]1C,/,/,/,0.2,/
O=C(c1cc(-c2ccc(Cl)cc2)on1)N1CCOCC1,11.0,/,33.0,-35.1,29.5
O=C(O)c1csc(N/N=C/c2ccc(Br)cc2)n1,39.3,-0.8,-25.3,/,80.7*
O=C(Nc1ccc(F)cc1F)Nc1sccc1-c1nc2ccccc2s1,-7.0,0.2,/,-1.8,2.9
CCSc1ccc(/C(N)=N/OC(=O)c2cccs2)cn1,24.7,29.1,107.8*,56.6*,34.3
CCCN(C)C[C@@H]1OCCCC[C@@H](C)Oc2ccc(NC(=O)Cc3ccccc3)cc2C(=O)N([C@H](C)CO)C[C@@H]1C,/,/,/,-2.8,/
CCn1c(SCC(=O)c2ccc(Cl)cc2)nnc1C(C)C,148.2,35.9*,63.6,28.4,145.4*
O=C(CC(Nc1ccc(F)cc1)C(=O)OCC(=O)c1cccs1)c1ccccc1 (stereo unspecified),54.9,-4.0,48.4,33.7,88.6*
Cc1ccc(NC(=O)c2ccc3c(=O)n4c(nc3c2)CCCCC4)nc1,22.4,14.5,41.1,35.6,23.2
CN1C(=O)c2cc(NC(=O)Cc3cccs3)ccc2OC[C@@H]2O[C@@H](CC(=O)NCc3ccc(-c4ccccc4)cc3)CC[C@H]21,/,/,/,-10.5,/
CS(=O)(=O)NN1C(=O)c2ccccc2NC1c1cc2ccccc2nc1Cl (stereo unspecified),-12.9,52.1*,5.2,89.3*,-21.3
O=C(Cn1cnc2ccccc21)N/N=C/C(Br)=C/c1ccccc1,10.6,36.8*,-5.0,/,28.8
SMILES,HSF1 inhib,Wnt act,MITF act,esBAF inh,HSF1 activator
CCCn1nc([N+](=O)[O-])c(C(C#N)c2nc3ccccc3s2)c(Cl)c1=O (stereo unspecified),46.2,/,-39.0,-31.5,60.2*
Cn1c(=O)c2c(nc(SCCN3CCOCC3)n2Cc2ccccc2Cl)n(C)c1=O,-1.0,1.4,/,-1.7,-11.0
Cc1ccnc2nc(C(=O)Nc3nc4ccccc4s3)nn12,7.1,37.9*,14.5,-16.4,14.2
COC(=O)C(CC(=O)c1ccccc1)CC(=O)c1ccccc1,1.5,0.8,32.2,53.4*,21.8
CNc1cncc(-c2cnn(CC(C)C)c2)n1,/,8.5,/,43.3*,/
CN(C)C(=O)C[C@@H]1C=C[C@@H](NC(=O)NC2CCCCC2)[C@@H](CO)O1,/,/,/,-0.6,/
O=C1CC(c2ccccc2Cl)CC(O)=C1C=Nc1ccccc1 (stereo unspecified),118.5,/,3.4,/,151.8*
Cc1ccccc1S(=O)(=O)NCC[C@H]1CC[C@@H](NC(=O)C2CCOCC2)[C@@H](CO)O1,/,/,/,1.0,/
Oc1ccc(-c2nccs2)cc1,/,-4.5,-4.9,13.9,/
Cc1cccc(NC(=O)Nc2cccc(C#N)c2)n1,27.2,8.3,44.2,50.1*,41.4
c1ccc(-c2nnc(SCc3ccncc3)o2)cc1,/,0.8,/,36.8,/
COc1ccc(C(=O)NCc2ccc(-c3nc4ccccc4s3)cc2)cc1,24.3,/,73.6,69.5*,59.9*
C[C@@H]1CN([C@H](C)CO)C(=O)c2cccc(NC(=O)Nc3cccc4ccccc34)c2O[C@@H]1CN(C)Cc1ccc(-c2ccccc2)cc1,/,/,/,2.8,/
COc1ccc(OC)c(NC(=O)c2nc(S(=O)(=O)Cc3ccccc3)ncc2Cl)c1,-94.2*,-21.4,-94.1,-71.7,-95.0
Cn1c(=Nc2ccccc2)sc2ccccc21,-0.7,19.6,36.2,38.5,7.2
Cn1c(-c2ccccc2)cnc1SCC(=O)N1CCCc2ccccc21,16.9,-2.0,-2.6,/,66.8*
COc1ccccc1CN1CCCC(CN(CCN(C)C)C(=O)C2CCCC2)C1 (stereo unspecified),-61.7*,-1.0,/,3.4,-70.8
COCCn1c(C)c(C)c2c(NCCc3ccccc3)ncnc21,-73.5*,1.9,5.2,-30.4,-75.5
COc1ccc(C)cc1S(=O)(=O)N(C)CC(=O)N1CCC(C(N)=O)CC1,-4.8,0.5,1.2,-2.9,-4.4
COc1ccccc1/C=C/C(=O)Nc1cccnc1,5.3,10.8,51.6,39.2,2.9
C[C@H](CO)N1C[C@H](C)[C@@H](CN(C)Cc2ccc3c(c2)OCO3)Oc2ccc(N(C)C)cc2C1=O,/,/,/,-3.9,/
CCC(=O)Nc1ccc(/C(C)=N\NC(=O)c2ccc(C)s2)cc1,-2.4,/,3.8,20.2,10.1
CCCCC12CN3CCN(CC(C3)/C1=N\NC(=O)c1ccccc1N)C2,14.8,35.2*,4.1,/,37.9
COCC(=O)N1C[C@H](C)[C@H](OC)CN(C)C(=O)c2cc(NC(=O)c3cc(C)on3)ccc2OC[C@@H]1C,/,/,/,-4.2,/
O=c1cc(-c2ccccc2Cl)oc2cc(O)cc(O)c12,1.6,-2.4,40.1,57.5*,3.9
SMILES,HSF1 inhib,Wnt act,MITF act,esBAF inh,HSF1 activator
O=C(C[C@@H]1C[C@H]2c3cc(NC(=O)C4CCC4)ccc3O[C@H]2[C@H](CO)O1)NCc1ccccc1F,/,/,/,-1.0,/
Cc1ccc(/C=C/C(=O)c2ccc([N+](=O)[O-])o2)cc1,32.3,10.0,/,/,28.7
O=C(O)c1ccc(NNC(=S)Nc2cc(C(F)(F)F)ccc2Cl)cc1,-1.6,6.7,/,54.4*,7.3
CC1OC(Nc2ccc(N=Nc3ccccc3)cc2)C(O)C(O)C1O (stereo unspecified),3.3,0.8,15.7,55.3,21.9
CN(C)S(=O)(=O)c1ccc(C(=O)NCCOc2ccccc2)cc1,26.7,48.3*,62.5,/,?
Cc1cc(C)nc(SCC(=O)N2CCc3ccccc32)n1,12.8,13.2,54.2,41.8*,22.3
COc1ccc(NC(=S)N2CCc3ccccc3C2)cc1,27.7,9.2,2.3,/,60.9*
C[C@H]1CN([C@@H](C)CO)C(=O)c2cc(C#Cc3ccc(F)cc3)cnc2O[C@H]1CN(C)S(C)(=O)=O,/,/,/,-2.0,/

# Compound activity deposited in PubChem by Broad Institute.
